# Only some compounds are listed: those with a hit (about 19% of all), similar ones and a draw of the others.
# TGFb inhibitor: TGF-b pathway inhibition. HepG2 CAGA-GFP TGF-b/SMAD3 reporter, GFP fluorescence, 18 h; TGF-beta stimulated, 500 pg/mL final. Potency, µM (top dose mostly 46.1 µM), without a hit: at the top dose activity, negative = inhibition, hits mostly inhibitors. 410,000 tested, 1.2% active; further: potency means the concentration at half of the fitted maximal effect; on the % scale 0 is the no-effect control and ±100 the full control effect; nearly all actives have a fitted effect of over 65% in size
#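 Smad-responsive CAGA-GFP expression was quantified in HEPG2 cells exposed to compounds and 500 pg/mL final TGF-beta for 18 h at 37 degrees C; unstimulated wells defined full inhibition.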
# TDP1 cell noCPT: qHTS for Inhibitors of human tyrosyl-DNA phosphodiesterase 1 (TDP1): qHTS in cells in absence of CPT. DT40 Tdp1-/- hTDP1 cells, no CPT, ATP luminescence, 48 h. Potency, µM (doses to about 46.2 µM), for inactives: at the highest dose activity change, negative = growth inhibition, most hits filed as inhibitors. 420,000 tested, 15% active. AID 686978, 2013; further: potency means the concentration at half of the fitted maximal effect; on the % scale 0 is the no-effect control and ±100 the full control effect; nearly all actives have a fitted effect of over 55% in size
#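 A cellular qHTS used chicken DT40 cells lacking endogenous Tdp1 but carrying stably transfected human TDP1. Compounds were applied without camptothecin, and cell growth kinetics were judged by ATP-dependent luminescence after ≥48 hr.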
# IL-1B inflam inh: inhibitors of inflammasome signaling (IL-1 beta secretion); activity change, % at 57.5 µM; 360,000 tested, 4.7% active; AID 743279; THP-1 LPS/ATP IL-1B secretion, AlphaLISA, 16 h; active compounds read low; in the data active means activity change below about -50%; inconclusive means mostly about -30% to -49%; further: on the % scale 0 is the no-effect control and ±100 the full control effect
#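 THP-1 cells pretreated 1 hr with compounds (up to 57.5 uM final), then stimulated with LPS (250 ng/mL final) plus ATP (1.25 mM final); secreted IL-1B measured by AlphaLISA after 16 hr, decreased signal indicating inhibition.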
# TDP1 block: TDP1 (human) enzyme inhibition | recombinant TDP1, AlphaScreen DNA substrate cleavage | Potency, µM (doses to about 130 µM), without a hit: at the highest dose activity change, negative = inhibition, hits mostly inhibitors | 350,000 tested, 0.28% active | AID 485290; further: potency means the concentration at half of the fitted maximal effect; on the % scale 0 is the no-effect control and ±100 the full control effect; nearly all actives have a fitted effect of over 40% in size
# Target sequence (Q9NUW8 whole entry, looked up): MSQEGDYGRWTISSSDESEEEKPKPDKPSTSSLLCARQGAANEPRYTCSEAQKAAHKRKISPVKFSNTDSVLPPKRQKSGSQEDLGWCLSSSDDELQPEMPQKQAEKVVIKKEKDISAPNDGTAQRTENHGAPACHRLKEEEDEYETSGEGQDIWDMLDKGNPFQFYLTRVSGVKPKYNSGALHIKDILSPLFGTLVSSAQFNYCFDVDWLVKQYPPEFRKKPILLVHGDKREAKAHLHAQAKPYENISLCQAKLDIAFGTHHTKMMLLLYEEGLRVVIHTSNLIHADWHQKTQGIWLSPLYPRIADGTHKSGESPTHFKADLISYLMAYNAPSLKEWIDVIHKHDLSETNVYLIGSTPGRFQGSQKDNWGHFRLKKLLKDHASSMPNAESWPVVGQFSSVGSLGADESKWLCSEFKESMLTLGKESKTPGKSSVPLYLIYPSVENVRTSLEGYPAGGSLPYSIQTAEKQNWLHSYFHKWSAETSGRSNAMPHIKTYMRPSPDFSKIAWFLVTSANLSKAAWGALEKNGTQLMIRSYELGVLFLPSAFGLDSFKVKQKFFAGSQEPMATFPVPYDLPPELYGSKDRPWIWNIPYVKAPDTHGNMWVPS
#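 Steps: enzyme plus compound, 15 min RT; add biotin/phosphotyrosine-FITC oligonucleotide (15 nM final), react 5 min; add donor/acceptor beads (10 ug/ml final), 10 min; read AlphaScreen. Tdp1 at 1 nM final.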
# HepG2 viability: counter-screen for TGF-b inhibitors: cytotoxicity in HepG2 cells. HepG2 CAGA-GFP viability, ATP luminescence, 18 h. Potency, µM (highest dose often 46.1 µM), inactives show at the highest dose activity change, negative = cytotoxicity, usual class: cytotoxic. 410,000 tested, 0.76% active. AID 588856; further: potency means the concentration at half of the fitted maximal effect
#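 HepG2 CAGA-GFP cells (1000/well, DMEM with 1% FBS) received compound, then TGF-beta at 500 pg/mL final, and were incubated 18 hours at 37 degrees C. Viability was read by CellTiter-Glo luminescence. Media-only wells were set as complete cell-killing and DMSO as no toxicity.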
# TDP1 cell CPT: growth inhibition of DT40 Tdp1-/-;hTDP1 cells with camptothecin (screen for TDP1 inhibitors); 420,000 tested, 12% active; Potency, µM (top dose mostly 46.2 µM), inactives show at the top dose activity change, negative = growth inhibition, actives largely listed as inhibitors; chicken DT40 Tdp1-/-;hTDP1 cells + 20 nM CPT, ATP luminescence, 48 h; AID 686979; further: potency means the concentration at half of the fitted maximal effect; on the % scale 0 is the no-effect control and ±100 the full control effect; nearly all actives have a fitted effect of over 55% in size
#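 Chicken DT40 Tdp1-/- cells stably complemented with human TDP1 were seeded at 400 cells/well in medium containing 20 nM camptothecin, exposed to pin-transferred compounds, and grown at 37 °C for at least 48 hr. Viability was read as ATP luminescence.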
# An asterisk follows results filed as active; u = inconclusive; x = not tested or not shown; ! = not confirmed by another sample; [ ] = remark or other dose. Unless noted, the call rests on the fitted dose curve; in most records, active means well fitted curve in the direction sought with a large enough effect; inconclusive means small, poorly fitted or top-dose-only effect, or another doubt; inactive means no such curve, though single readings can be large; an effect the other way counts as inactive or inconclusive.
SMILES,TGFb inhibitor,TDP1 cell noCPT,IL-1B inflam inh,TDP1 block,HepG2 viability,TDP1 cell CPT
O=C(NC(=S)Nc1ccc(CN2CCOCC2)cc1)c1ccc(-c2ccc(Cl)cc2)o1,-4%,u,0,1%,-3%,u
Clc1ccc(C[n+]2cc(-c3ccccc3)n3c2CCC3)cc1Cl,-11%,3.7µM*,-67*,2%,0%,6.5µM*
O=c1[nH]c(Cc2cccs2)nc2scc(-c3ccc(Cl)cc3)c12,1%,-28%,1,0%,14%,13µM*
Cc1ccc(NC(=O)c2sc3nc(N4CCOCC4)c4c(c3c2N)CCCC4)cc1,-15%,u,-23,x,-13%,-9%
COc1cc2nc(C3CC3)n(NC(=O)c3ccc(Cl)cc3)c(=O)c2cc1OC,-15%,23µM*,23,2%,-8%,u
O=C(NC(=S)NNC(=O)[C@H]1C[C@@H]1c1ccccc1)c1ccc(F)cc1,-22%,13µM*,67,10%,-5%,15µM*
CCN(Cc1ccccc1)C(=O)c1cc(COc2c(F)cccc2F)on1,2%,u,u,-6%,6%,u
CCCCOc1cc(C(=O)NCCN(CC)CC)c2ccccc2n1,71%,7.3µM*,-50*!,-8%,-20%,21µM*!
CNS(=O)(=O)c1cccc(C(=O)OCC(=O)c2c(N)n(C)c(=O)n(C)c2=O)c1,0%,u,15,-14%,15%,-7%
CCc1ccc(OCC(=O)N/N=C(\C)c2ccccc2OC(F)F)cc1,-6%,16µM*,-11,2%,0%,16µM*
CCCCNC(=O)CN1C(=O)CSc2ccc(S(=O)(=O)N3CCC(C)CC3)cc21,u,-18%,x,-2%,-34%,u
CCCCNC(=O)[C@@H]1CC=C[C@@H]2CCN(Cc3ccc(OC)c(OC)c3)C(=O)[C@@H]21,-15%,u,x,x,-18%,u
CCc1cc(-c2[nH]ncc2-c2ccc(OC)cc2)c(O)cc1O,-27%,18µM*,-83*,x,-28%,u
CC(=O)Nc1ccc(S(=O)(=O)NC2(C(F)(F)F)C(=O)Nc3c2c(=O)[nH]c(=O)n3-c2ccc(C)cc2)cc1 (configuration not stated),-7%,12%,x,-5%,-15%,-7%
CCOC(=O)C1=CCN(S(=O)(=O)c2ccccc2Br)C1c1ccc(Cl)c(Cl)c1 (configuration not stated),u,18µM*,-29,x,-14%,u
Cc1ccc(/C=C/C(=O)Nc2cccc3cccnc23)o1,-5%,12µM*,0,3%,-11%,12µM*
Cc1cc(C(F)F)n2nc(C(=O)Nc3cccc(Cl)c3C)nc2n1,0%,-2%,x,3%,-12%,-3%
Cc1ccc(C)c(NC(=O)N2CCC(N3CCN(Cc4ccc(F)cc4)C(=O)C3=O)CC2)c1,-7%,0%,x,1%,-15%,-22%
CCc1ccc(C(=O)COC(=O)C(Cc2ccccc2)NC(=O)C2CCC(C)CC2)cc1 (configuration not stated),8%,-23%,0,4%,-3%,1%
O=C(CN1Cc2ccccc2OC(c2ccccc2F)C1)NC(c1ccccn1)C(F)(F)F (configuration not stated),x,u,x,x,x,-5%[9.04 µM]
Cc1ccc2nc(N(CCCN(C)C)C(=O)c3ccc(S(=O)(=O)N4CCCCCC4)cc3)sc2c1,u,u,x,8%,16µM*,u
CCOC(=O)[C@]12CCCC=C1N(CCc1ccc(OC)c(OC)c1)C(=O)[C@H](CC(=O)NCCc1ccccc1OC)C2,x,16µM*,-3,x,x,13µM*
COc1ccc(OC)c(/C=C/c2c3ccccc3cc[n+]2C)c1,-8%,1.4µM*,x,x,-9%,2.2µM*
O=C(NCC1CCC2(CCN(Cc3cccc4ncccc34)CC2)O1)c1ccccc1 (configuration not stated),x,-18%,x,x,x,-17%[9.04 µM]
CC(=O)C1=CCC(c2ccc(Cl)cc2)N(S(=O)(=O)c2ccccc2)C1 (configuration not stated),-18%,18µM*,-12,x,-3%,21µM*
SMILES,TGFb inhibitor,TDP1 cell noCPT,IL-1B inflam inh,TDP1 block,HepG2 viability,TDP1 cell CPT
Cc1ccccc1OCCCn1c(CCNC(=O)C2CCCCC2)nc2ccccc21,u,16µM*,x,3%,-55%,13µM*
CCc1ccc(NC(=O)c2ccc(F)c(S(=O)(=O)N3CCN(c4ccc(OC)cc4)CC3)c2)cc1,-2%,u,x,3%,-13%,u
COc1cc(C(=O)NNC(=O)c2cc(-c3ccccc3)n[nH]2)cc(OC)c1C,-20%,-15%,-64*,-4%,-18%,0%
COc1ccc(Cl)cc1NC(=O)COC(=O)CCNS(=O)(=O)c1cccs1,0%,-17%,-2,1%,0%,22%
COc1ccc2[nH]c(-c3ccccc3)cc(=O)c2c1,x,x,x,3%[234 µM],x,x
COc1cc(=O)n2c(c1C(=O)NCc1ccco1)CCN(C(=O)c1cccnc1SC)CC2,x,-5%,x,x,x,12%[9.04 µM]
Cc1ccc(S(=O)(=O)N2C[C@H]3[C@H]4C(=O)N(c5ccccc5)C(=O)[C@H]4C[C@H](OC(=O)NC4CCCC4)[C@@]3(O)C2)cc1,-10%,-18%,17,x,-20%,0%
Cc1ccc(S(=O)(=O)Nc2ccc3c(c2)CC(=O)N([C@H](C)CO)C[C@H](C)[C@H](CN(C)Cc2ccc4c(c2)OCO4)O3)cc1,u,18µM*,50,2%,-50%,21µM*
CC(NC(=O)c1ccccc1F)c1nnc(SCC(=O)NC2=NCCS2)n1C (configuration not stated),9%,4%,6,x,-4%,13%
CSc1ccccc1NC(=O)CN1C(=O)C2CC=CCC2C1=O (configuration not stated),14%,-22%,2,0%,-10%,10%
OCC1(Cc2cccc(F)c2)CCN(Cc2ccc3cccc(F)c3n2)CC1,-23%,u,-72*,0%,-37%,u
Cc1ccc(CN2CCC(CNC(=O)Nc3ccc(Cl)cc3)C2)cc1 (configuration not stated),13µM*,u,x,5%,-73%,u
COc1ccc(OC)c(N=C2C(=O)Nc3ccccc32)c1,-22%,-1%,9,8%,1%,-6%
O=c1oc2c(CN3CCOCC3)c(O)ccc2cc1-c1ccc(Cl)cc1,u,u,x,-5%,-10%,u

# Assay outcomes deposited in PubChem BioAssay by National Center for Advancing Translational Sciences (NCATS).
